According to PubChem BioAssay (EPA / NIEHS):
Results filed as inconclusive are left out. Activity calls are given as the source filed them. Rule for the calls, unless noted: active = hit-call score of the fitted dose curve at least 0.9, where 1 is the maximum; inactive = score below 0.9.

Columns and labels:
[1] = biological target: Paired box protein Pax-6 (Homo sapiens) (UniProt P26367); assay: ATG_Pax6_CIS: Attagene CIS-FACTORIAL HepG2 Assay for human Paired Box 6 (PAX6) (AID 2282956); settings: HepG2 CIS-FACTORIAL PAX6 reporter transcription, RNA readout; actives raise or lower the signal
Chain of Paired box protein Pax-6 (Homo sapiens) (P26367 whole entry, looked up): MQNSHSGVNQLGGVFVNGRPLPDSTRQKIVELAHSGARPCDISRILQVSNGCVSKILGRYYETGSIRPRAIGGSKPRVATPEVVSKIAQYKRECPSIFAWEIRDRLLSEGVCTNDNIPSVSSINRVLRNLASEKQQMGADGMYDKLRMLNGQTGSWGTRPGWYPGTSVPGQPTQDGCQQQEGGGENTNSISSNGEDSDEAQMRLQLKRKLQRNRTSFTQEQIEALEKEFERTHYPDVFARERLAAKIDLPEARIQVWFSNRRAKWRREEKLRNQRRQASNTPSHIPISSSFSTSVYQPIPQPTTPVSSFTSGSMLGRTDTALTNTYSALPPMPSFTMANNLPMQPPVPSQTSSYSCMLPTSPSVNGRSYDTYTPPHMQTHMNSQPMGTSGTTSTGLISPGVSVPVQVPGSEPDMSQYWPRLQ
Summary of the method: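 HepG2 cells transiently transfected with multiplexed cis-promoter reporter units (endogenous TF activity) were dosed for 24 h. Reporter mRNA was quantified by RT-PCR, 6-FAM labeling, HpaI digestion and capillary electrophoresis; bidirectional fitting versus DMSO baseline.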

[2] = ATG_PXRE_CIS: Attagene CIS-FACTORIAL HepG2 Assay for human Pregnane X Receptor Element (PXRE) (AID 2282957); settings: HepG2 Attagene CIS-FACTORIAL PXRE reporter, mRNA; actives raise or lower the signal
Summary of the method: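 HepG2 cells transiently transfected with cis-element-driven multiplexed reporter units; after 24 h chemical exposure, reporter mRNA measured by RT-PCR, 6-FAM labelling, HpaI digestion and capillary electrophoresis. Bidirectional fitting relative to DMSO.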

[3] = ATG_PPRE_CIS: Attagene CIS-FACTORIAL HepG2 Assay for human Peroxisome Proliferator-activated Response Element (PPRE) (AID 2282958); settings: HepG2 PPRE cis-element reporter, Attagene transcription factor profiling; actives raise or lower the signal
Summary of the method: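 Cells are first transfected transiently with the multiplexed reporter library, then dosed for 24 h. Total RNA is reverse-transcribed, amplified, fluorescently end-labeled and HpaI-cut before capillary electrophoresis; activity is fitted bidirectionally against DMSO controls.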

[4] = ATG_RORE_CIS: Attagene CIS-FACTORIAL HepG2 Assay for human RAR-related Orphan Receptor Element (RORE) (AID 2282959); settings: HepG2 Attagene cis-factorial RORE reporter, mRNA; actives raise or lower the signal
Summary of the method: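 Cells were HepG2 carrying transfected cis-regulated reporter constructs, dosed for 24 hours. Total RNA was reverse-transcribed and reporter cDNA amplified, fluorescently labeled and sized by capillary electrophoresis. Activity was fitted bidirectionally relative to DMSO.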

[5] = ATG_Sox_CIS: Attagene CIS-FACTORIAL HepG2 Assay for human SRY-box transcription factor (SOX) (AID 2282960); settings: HepG2 Attagene cis-factorial SOX reporter, mRNA; actives raise or lower the signal
Summary of the method: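 Transient MRTU transfection of HepG2; 24 h compound incubation; TriZol RNA, oligo(dT) RT, PCR, 6-FAM primer extension, HpaI cut, CE. Bidirectional fit, DMSO = baseline.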

[6] = biological target: Transcription factor Sp1 (Homo sapiens) (UniProt P08047); assay: ATG_Sp1_CIS: Attagene CIS-FACTORIAL HepG2 Assay for human Specificity Protein 1 (Sp1) (AID 2282961); settings: HepG2 Sp1 cis-reporter transcription, actives raise or lower the signal
Chain of Transcription factor Sp1 (Homo sapiens) (P08047 whole entry, looked up): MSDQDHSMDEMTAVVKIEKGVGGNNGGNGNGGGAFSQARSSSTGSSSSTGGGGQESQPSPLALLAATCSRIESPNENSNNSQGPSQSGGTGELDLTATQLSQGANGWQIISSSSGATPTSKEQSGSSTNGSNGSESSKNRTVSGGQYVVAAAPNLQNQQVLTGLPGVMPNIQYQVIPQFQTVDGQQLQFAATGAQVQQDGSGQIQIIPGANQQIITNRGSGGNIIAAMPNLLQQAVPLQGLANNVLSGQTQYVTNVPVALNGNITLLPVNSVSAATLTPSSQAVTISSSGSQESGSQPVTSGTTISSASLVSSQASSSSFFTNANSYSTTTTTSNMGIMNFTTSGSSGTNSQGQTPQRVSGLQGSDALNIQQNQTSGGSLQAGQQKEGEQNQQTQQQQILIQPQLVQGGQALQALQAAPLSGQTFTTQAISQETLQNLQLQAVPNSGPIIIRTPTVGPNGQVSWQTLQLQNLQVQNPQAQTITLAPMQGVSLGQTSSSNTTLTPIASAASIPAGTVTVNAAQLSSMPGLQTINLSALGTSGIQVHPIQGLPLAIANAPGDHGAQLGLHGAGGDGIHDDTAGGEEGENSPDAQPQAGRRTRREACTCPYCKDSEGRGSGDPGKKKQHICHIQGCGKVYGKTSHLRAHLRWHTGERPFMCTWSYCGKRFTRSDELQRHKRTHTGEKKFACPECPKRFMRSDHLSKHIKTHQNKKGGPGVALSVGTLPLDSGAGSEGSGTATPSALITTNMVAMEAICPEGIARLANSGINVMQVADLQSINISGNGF
Summary of the method: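 Endogenous Sp1 activity was gauged in human liver HepG2 cells bearing transfected reporter units under a cis-regulating promoter. After 24 h dosing, reporter mRNA was quantified by RT-PCR with capillary electrophoresis, and activity fitted bidirectionally versus DMSO.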

[7] = biological target: Signal transducer and activator of transcription 3 (Homo sapiens) (UniProt P40763); assay: ATG_STAT3_CIS: Attagene CIS-FACTORIAL HepG2 Assay for human Signal Transducer and Activator of Transcription 3 (STAT3) (AID 2282963); settings: HepG2, Attagene cis-factorial STAT3 reporter transcription; actives raise or lower the signal
Chain of Signal transducer and activator of transcription 3 (Homo sapiens) (P40763 whole entry, looked up): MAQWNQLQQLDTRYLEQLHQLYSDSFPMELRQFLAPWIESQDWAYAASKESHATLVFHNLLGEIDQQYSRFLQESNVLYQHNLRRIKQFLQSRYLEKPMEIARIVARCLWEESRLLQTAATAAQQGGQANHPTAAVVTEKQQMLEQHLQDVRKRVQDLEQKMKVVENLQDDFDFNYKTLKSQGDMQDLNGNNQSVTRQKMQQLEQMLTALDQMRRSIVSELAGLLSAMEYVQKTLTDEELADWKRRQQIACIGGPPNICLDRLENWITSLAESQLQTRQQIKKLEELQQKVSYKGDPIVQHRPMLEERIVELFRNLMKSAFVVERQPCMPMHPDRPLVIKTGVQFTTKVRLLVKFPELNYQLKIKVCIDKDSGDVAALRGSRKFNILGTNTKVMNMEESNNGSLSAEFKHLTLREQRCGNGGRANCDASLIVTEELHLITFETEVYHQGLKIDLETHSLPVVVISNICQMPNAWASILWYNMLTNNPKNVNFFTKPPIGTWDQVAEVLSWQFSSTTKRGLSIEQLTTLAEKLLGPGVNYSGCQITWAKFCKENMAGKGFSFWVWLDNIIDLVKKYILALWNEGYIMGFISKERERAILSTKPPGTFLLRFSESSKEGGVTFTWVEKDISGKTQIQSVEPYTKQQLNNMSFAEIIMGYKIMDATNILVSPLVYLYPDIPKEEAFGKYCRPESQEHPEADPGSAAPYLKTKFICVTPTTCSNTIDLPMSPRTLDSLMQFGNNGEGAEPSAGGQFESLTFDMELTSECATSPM
Summary of the method: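 Values derive from bidirectional fits relative to DMSO of reporter mRNA levels, measured by RT-PCR with capillary electrophoresis, in HepG2 cells carrying transiently transfected cis-regulated reporter units and exposed 24 h.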

[8] = ATG_TA_CIS: Attagene CIS-FACTORIAL HepG2 Assay for human TA Basal Promoter (AID 2282964); settings: HepG2 Attagene CIS-factorial TA basal promoter reporter; actives raise or lower the signal
Summary of the method: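 Multiplexed mRNA reporter assay, HepG2, 24 h. Reporter cDNA amplified, 6-FAM primer-extended, HpaI-cut, CE-sized; DMSO = negative control and baseline.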

[9] = ATG_TAL_CIS: Attagene CIS-FACTORIAL HepG2 Assay for human TAL Basal Promoter (AID 2282966); settings: HepG2 Attagene cis-factorial TAL promoter reporter; actives raise or lower the signal;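 note: background control endpoint measuring basal TAL promoter reporter mRNA not a specific factor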
Summary of the method: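 HepG2 cells transiently transfected with multiplexed cis-promoter reporter units, dosed 24 h. Reporter mRNA quantified by RT-PCR, 6-FAM labelling, HpaI digestion and capillary electrophoresis; TAL basal promoter serves as background control, fitted bidirectionally versus DMSO.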

[10] = ATG_TGFb_CIS: Attagene CIS-FACTORIAL HepG2 Assay for human Transforming Growth Factor (TGF) (AID 2282967); settings: HepG2 Attagene CIS TGFb reporter, mRNA transcription; actives raise or lower the signal
Summary of the method: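 Transcript-level reporter readout: HepG2 transfectants, 24 h exposure, RNA to cDNA, reporter-specific PCR, fluorescent primer extension, capillary sizing against ROX standards. Gain- or loss-of-signal relative to DMSO.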

[11] = ATG_VDRE_CIS: Attagene CIS-FACTORIAL HepG2 Assay for human Vitamin D Receptor Element (VDRE) (AID 2282968); settings: HepG2 VDRE cis-reporter transcription, actives raise or lower the signal
Summary of the method: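 Cell-based multiplexed reporter format in human liver HepG2 cells, 24 h post-dose. Fluorescence from capillary electrophoresis of reporter cDNA gives the signal, with DMSO as negative control and baseline.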

[12] = biological target: Nuclear receptor subfamily 1 group I member 3 (Homo sapiens) (UniProt Q14994); assay: ATG_CAR_TRANS: Attagene TRANS-FACTORIAL HepG2 Assay for human Constitutive Androstane Receptor (CAR) (AID 2282969; active = hit-call score of the fitted dose curve at least 0.9, where 1 is the maximum;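 note: activators raise reporter mRNA above DMSO so AC50 marks induction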); settings: HepG2 Attagene TRANS-FACTORIAL CAR reporter
Chain of Nuclear receptor subfamily 1 group I member 3 (Homo sapiens) (Q14994 whole entry, looked up, the tested form may be a part): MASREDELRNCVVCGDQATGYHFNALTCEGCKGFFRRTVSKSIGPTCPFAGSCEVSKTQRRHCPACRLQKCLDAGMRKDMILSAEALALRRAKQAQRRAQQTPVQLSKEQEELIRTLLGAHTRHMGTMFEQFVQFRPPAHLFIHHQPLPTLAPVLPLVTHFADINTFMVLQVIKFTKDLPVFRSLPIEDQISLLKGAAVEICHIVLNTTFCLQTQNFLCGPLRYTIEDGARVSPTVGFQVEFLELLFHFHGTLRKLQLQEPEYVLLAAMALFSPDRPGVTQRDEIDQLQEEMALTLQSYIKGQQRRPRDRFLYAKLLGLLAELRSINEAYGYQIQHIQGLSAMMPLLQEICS
Summary of the method: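 HepG2 cells transiently transfected with GAL4-UAS reporter units; TRANS format reads activity of exogenous chimeric NR-Gal4 protein. After 24 h dosing, reporter mRNA quantified by RT-PCR, 6-FAM labelling and capillary electrophoresis; gain of signal fitted against DMSO.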

[13] = biological target: Steroid hormone receptor ERR1 (Homo sapiens) (UniProt P11474); assay: ATG_ERRa_TRANS: Attagene TRANS-FACTORIAL HepG2 Assay for human Estrogen-Related Receptor alpha (ERRa) (AID 2282971; active = hit-call score of the fitted dose curve at least 0.9, where 1 is the maximum); settings: HepG2 Attagene TRANS reporter, ERRa transactivation
Chain of Steroid hormone receptor ERR1 (Homo sapiens) (P11474 whole entry, looked up, the tested form may be a part): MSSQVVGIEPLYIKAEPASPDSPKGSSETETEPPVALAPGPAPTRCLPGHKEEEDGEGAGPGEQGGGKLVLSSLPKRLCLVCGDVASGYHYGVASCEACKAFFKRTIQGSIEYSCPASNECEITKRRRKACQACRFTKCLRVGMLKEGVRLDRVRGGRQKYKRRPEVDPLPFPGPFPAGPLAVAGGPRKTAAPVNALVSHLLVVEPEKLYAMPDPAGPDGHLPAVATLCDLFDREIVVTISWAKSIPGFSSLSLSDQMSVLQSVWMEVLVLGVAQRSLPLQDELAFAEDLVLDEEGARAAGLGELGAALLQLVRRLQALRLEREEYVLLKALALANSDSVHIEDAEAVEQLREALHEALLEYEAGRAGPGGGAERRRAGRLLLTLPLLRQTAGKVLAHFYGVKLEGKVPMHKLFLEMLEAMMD
Summary of the method: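 HepG2 cells transiently transfected with GAL4-UAS reporter units and chimeric NR-Gal4 constructs; after 24 hour compound incubation, reporter mRNA quantified by RT-PCR, fluorescent labelling and capillary electrophoresis, gain of signal versus DMSO.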

[14] = biological target: X-box-binding protein 1 (Homo sapiens) (UniProt P17861); assay: ATG_Xbp1_CIS: Attagene CIS-FACTORIAL HepG2 Assay for human X-box Binding Protein 1 (XBP1) (AID 2282972); settings: HepG2 XBP1 cis-element reporter, Attagene multiplex; actives raise or lower the signal
Chain of X-box-binding protein 1 (Homo sapiens) (P17861 whole entry, looked up): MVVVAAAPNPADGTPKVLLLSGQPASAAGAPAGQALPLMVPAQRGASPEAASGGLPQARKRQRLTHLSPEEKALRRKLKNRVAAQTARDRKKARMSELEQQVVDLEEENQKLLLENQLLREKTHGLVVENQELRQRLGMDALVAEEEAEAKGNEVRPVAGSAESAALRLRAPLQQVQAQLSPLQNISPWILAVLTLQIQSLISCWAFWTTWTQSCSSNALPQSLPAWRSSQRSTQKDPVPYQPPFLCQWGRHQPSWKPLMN
Summary of the method: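 HepG2 cells transiently transfected with cis-regulated multiple reporter transcription units; endogenous transcription factor activity measured 24 hours after chemical dosing. Reporter mRNA quantified by RT-PCR, 6-FAM primer extension, HpaI digestion and capillary electrophoresis; bidirectional fitting versus DMSO.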

[15] = biological target: Androgen receptor (Homo sapiens) (UniProt P10275); assay: ATG_AR_TRANS: Attagene TRANS-FACTORIAL HepG2 Assay for human Androgen Receptor (AR) (AID 2282973; active = hit-call score of the fitted dose curve at least 0.9, where 1 is the maximum); settings: HepG2 Attagene TRANS-FACTORIAL AR reporter transcription
Chain of Androgen receptor (Homo sapiens) (P10275 whole entry, looked up, the tested form may be a part): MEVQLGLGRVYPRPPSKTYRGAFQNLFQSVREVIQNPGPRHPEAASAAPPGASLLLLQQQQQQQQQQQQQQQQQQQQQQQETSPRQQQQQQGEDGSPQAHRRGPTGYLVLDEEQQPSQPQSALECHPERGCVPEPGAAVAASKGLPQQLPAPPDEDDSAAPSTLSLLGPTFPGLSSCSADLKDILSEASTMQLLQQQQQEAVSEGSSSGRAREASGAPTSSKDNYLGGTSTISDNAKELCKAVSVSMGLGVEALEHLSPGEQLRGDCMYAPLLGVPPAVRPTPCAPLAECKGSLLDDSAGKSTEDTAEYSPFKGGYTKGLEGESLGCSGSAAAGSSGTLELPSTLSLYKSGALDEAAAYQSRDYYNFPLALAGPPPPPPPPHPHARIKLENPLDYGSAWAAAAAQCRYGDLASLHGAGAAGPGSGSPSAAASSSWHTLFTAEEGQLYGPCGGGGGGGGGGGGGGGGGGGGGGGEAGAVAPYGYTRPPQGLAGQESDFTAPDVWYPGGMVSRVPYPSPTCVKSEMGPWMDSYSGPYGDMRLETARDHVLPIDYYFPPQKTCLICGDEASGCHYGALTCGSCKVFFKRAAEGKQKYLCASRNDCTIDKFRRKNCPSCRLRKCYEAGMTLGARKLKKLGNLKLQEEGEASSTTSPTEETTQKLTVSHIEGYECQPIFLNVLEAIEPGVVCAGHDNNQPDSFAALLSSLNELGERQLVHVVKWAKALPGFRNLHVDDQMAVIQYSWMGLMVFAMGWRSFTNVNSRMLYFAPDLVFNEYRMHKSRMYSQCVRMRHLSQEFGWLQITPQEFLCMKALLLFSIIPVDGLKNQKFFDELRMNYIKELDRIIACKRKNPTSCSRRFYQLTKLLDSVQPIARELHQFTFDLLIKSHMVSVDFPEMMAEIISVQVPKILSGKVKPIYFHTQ
Summary of the method: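 HepG2 cells transiently transfected with AR-Gal4 chimera and GAL4-UAS reporter units; chemical exposure 24 h. Reporter mRNA quantified by RT-PCR with fluorescent labelling and capillary electrophoresis; gain-of-signal fitted against DMSO.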

[16] = ATG_M_19_TRANS: Attagene TRANS-FACTORIAL HepG2 Assay for M19 Transcription Factor (Internal Marker) (AID 2282974; active = hit-call score of the fitted dose curve at least 0.9, where 1 is the maximum); settings: HepG2 Attagene TRANS-FACTORIAL M19 internal marker reporter
Summary of the method: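 Cells: human HepG2, transiently transfected with multiplexed reporter transcription units. Exposure: 24 h. Detection: RT-PCR of reporter mRNA with capillary electrophoresis. Analysis: gain-of-signal vs DMSO.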

[17] = ATG_SREBP_CIS: Attagene CIS-FACTORIAL HepG2 Assay for human Sterol Regulatory Element Binding (SREBP) (AID 2282962); settings: HepG2 Attagene cis-factorial SREBP reporter, mRNA; actives raise or lower the signal
Summary of the method: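 HepG2 cells transiently transfected with multiplexed cis-element reporter units report endogenous transcription factor activity. After 24 h of chemical exposure, reporter mRNA was quantified by RT-PCR, 6-FAM labelling, HpaI digestion and capillary electrophoresis; bidirectional fits used DMSO as baseline.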

[18] = biological target: Estrogen receptor (Homo sapiens) (UniProt P03372); assay: ATG_ERa_TRANS: Attagene TRANS-FACTORIAL HepG2 Assay for human Estrogen Receptor alpha (ERa) (AID 2282970; active = hit-call score of the fitted dose curve at least 0.9, where 1 is the maximum); settings: HepG2 Attagene TRANS ERa GAL4 reporter, mRNA
Chain of Estrogen receptor (Homo sapiens) (P03372 whole entry, looked up, the tested form may be a part): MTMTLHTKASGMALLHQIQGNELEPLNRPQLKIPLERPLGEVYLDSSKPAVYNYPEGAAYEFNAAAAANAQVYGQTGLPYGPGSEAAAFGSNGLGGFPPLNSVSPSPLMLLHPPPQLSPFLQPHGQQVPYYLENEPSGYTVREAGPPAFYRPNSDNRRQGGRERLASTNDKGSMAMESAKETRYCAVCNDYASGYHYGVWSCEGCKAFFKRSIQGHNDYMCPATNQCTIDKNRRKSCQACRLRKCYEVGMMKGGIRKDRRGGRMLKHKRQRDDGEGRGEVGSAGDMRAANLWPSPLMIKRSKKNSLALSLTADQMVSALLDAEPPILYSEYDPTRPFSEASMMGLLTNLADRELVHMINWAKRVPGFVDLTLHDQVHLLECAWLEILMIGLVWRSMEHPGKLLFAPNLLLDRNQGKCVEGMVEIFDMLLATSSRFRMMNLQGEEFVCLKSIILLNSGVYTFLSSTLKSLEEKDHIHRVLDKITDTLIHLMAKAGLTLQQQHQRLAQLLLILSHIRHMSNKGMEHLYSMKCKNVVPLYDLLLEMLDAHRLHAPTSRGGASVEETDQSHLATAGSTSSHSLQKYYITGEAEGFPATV
Summary of the method: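 HepG2 cells transiently transfected with multiplexed GAL4-UAS reporter units read out chimeric NR-Gal4 activity. After 24 h compound exposure, reporter mRNA was quantified by RT-PCR, 6-FAM labeling, HpaI digestion and capillary electrophoresis, relative to DMSO.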

[19] = ATG_TCF_b_cat_CIS: Attagene CIS-FACTORIAL HepG2 Assay for human T-Cell-Factor with beta-catenin (TCF/b-cat) (AID 2282965); settings: HepG2 TCF/beta-catenin cis-reporter transcription, actives raise or lower the signal
Summary of the method: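 Cells of the HepG2 line carry transiently transfected reporter units whose promoters respond to endogenous factors. Twenty-four hours post-dosing, reporter mRNA induction is measured by fluorescent RT-PCR and capillary electrophoresis, with DMSO as baseline.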

Measured: AC50

N#CSCSC#N
active: [2] 1.26 µM
not listed: [17] | [18] | [19]
inactive: all other assays above

CSc1nc(NC(C)C)nc(NC(C)C)n1
active: [2] 4.94 µM | [11] 10.3 µM
not listed: [3] | [15] | [19]
inactive: all other assays above

CCc1cccc(C)c1N(C(=O)CCl)C(C)COC (stereo unspecified)
active: [2] 0.603 µM | [11] 9.18 µM
not listed: [3] | [4] | [13] | [15] | [17] | [18]
inactive: all other assays above

CC1(C(=O)Nc2ccc(O)c(Cl)c2Cl)CCCCC1
active: [2] 2.91 µM | [3] 36.3 µM | [4] 50 µM | [11] 10.8 µM
not listed: [13] | [15] | [16] | [17] | [18] | [19]
inactive: all other assays above

CCOC(=O)CC(SP(=O)(OC)OC)C(=O)OCC (stereo unspecified)
active: [2] 34.8 µM | [3] 39.7 µM
not listed: [11] | [13] | [15] | [17] | [18] | [19]
inactive: all other assays above
